# Measurements from PubChem BioAssay.
# “And” between values parts separate entries of the source, which are not always exact repeats. Equal entries are not always repeated. Results filed as inconclusive are left out. For part of these data: Potency and affinity values are given separately. The source made the active and inactive calls. Unless noted, no rule for the calls is given here.
# Key:
# [1] = molecular target: 6-phosphogluconate dehydrogenase, decarboxylating (Homo sapiens) (UniProt P52209); test: 6PGD enzyme inhibitors, primary screen, biochemical, human, recombinant enzyme, NADPH absorbance (AID 1159550;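 active = at least 20% inhibition of 6-phosphogluconate dehydrogenase activity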); conditions: recombinant 6PGD, NADPH absorbance 341 nm; at 10 µM; stronger effect = higher value
# Chain of 6-phosphogluconate dehydrogenase, decarboxylating (Homo sapiens) (P52209 whole entry, looked up): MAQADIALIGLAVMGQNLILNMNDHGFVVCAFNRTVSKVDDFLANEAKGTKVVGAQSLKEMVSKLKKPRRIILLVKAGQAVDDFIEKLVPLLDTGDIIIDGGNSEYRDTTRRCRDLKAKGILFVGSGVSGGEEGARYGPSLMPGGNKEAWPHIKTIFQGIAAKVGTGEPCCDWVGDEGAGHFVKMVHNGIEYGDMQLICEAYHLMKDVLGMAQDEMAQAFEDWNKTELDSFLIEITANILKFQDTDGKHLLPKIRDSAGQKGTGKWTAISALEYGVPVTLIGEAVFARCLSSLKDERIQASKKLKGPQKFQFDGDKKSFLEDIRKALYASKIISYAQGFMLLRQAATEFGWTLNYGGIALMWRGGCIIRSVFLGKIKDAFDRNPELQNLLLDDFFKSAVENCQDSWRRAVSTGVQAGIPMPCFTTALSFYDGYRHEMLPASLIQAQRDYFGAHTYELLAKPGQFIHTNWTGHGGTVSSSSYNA
# [2] = tested on: Aerobactin synthetase IucA (Klebsiella pneumoniae hvKP1); test: Biochemical IucA enzyme inhibition primary screen of the Spectrum library (AID 1346200); conditions: malachite green pyrophosphate, A620, at 8 µM, stronger effect = lower value;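 also: 100% = wells without compound and 0% = wells lacking enzyme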
# [3] = molecular target: Mitogen-activated protein kinase 7 (Homo sapiens) (UniProt Q13164); test: ERK5 transactivation activators in reporter cells, primary screen, cell-based, HTS (AID 1508626;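 active = luciferase signal above three times the same-plate solvent-only control wells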;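 also: luciferase driven by Gal4-ERK5 fusion binding five Gal4 sites before minimal TATA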); conditions: HeLa Gal4-ERK5 transactivation, 18 h, at 5 µM, stronger effect = higher value
# Chain of Mitogen-activated protein kinase 7 (Homo sapiens) (Q13164 whole entry, looked up, the tested form may be a part): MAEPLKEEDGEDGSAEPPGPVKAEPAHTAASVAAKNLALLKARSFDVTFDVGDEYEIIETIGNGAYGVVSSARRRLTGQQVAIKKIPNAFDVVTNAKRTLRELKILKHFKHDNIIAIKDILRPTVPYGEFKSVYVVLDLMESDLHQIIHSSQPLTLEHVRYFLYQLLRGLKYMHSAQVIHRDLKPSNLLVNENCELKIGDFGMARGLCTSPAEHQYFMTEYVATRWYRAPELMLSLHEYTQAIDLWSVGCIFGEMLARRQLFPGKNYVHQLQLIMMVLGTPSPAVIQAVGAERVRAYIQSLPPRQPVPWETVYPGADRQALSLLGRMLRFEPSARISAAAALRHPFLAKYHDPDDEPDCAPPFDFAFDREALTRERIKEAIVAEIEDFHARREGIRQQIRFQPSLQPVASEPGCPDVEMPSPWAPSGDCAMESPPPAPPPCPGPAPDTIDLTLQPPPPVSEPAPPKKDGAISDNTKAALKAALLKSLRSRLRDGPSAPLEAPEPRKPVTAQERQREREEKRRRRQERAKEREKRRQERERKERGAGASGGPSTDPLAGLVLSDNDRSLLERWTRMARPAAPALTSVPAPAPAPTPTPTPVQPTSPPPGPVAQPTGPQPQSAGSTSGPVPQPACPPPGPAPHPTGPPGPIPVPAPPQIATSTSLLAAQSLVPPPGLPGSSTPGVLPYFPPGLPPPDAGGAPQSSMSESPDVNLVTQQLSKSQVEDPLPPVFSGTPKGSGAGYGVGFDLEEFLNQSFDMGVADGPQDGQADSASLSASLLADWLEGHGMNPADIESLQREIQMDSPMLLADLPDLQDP
# [4] = molecular target: ATP-dependent translocase ABCB1 (Homo sapiens) (UniProt P08183); test: MDR1 (ABCB1) efflux transporter inhibition, cell-based (AID 377; in the data active = fluorescence slope change above about 50%); conditions: MDR1-expressing cells, fluorescent substrate accumulation slope; stronger effect = higher value; concentration not given here
# [5] = hESC survival regulators, cell-based (AID 493140); conditions: human embryonic stem cell survival screen; stronger effect = higher value;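 also: cells exposed to compounds for four days before counting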
# [6] = liver-stage malaria parasite growth inhibition, primary screen, cell-based, HepG2, luciferase luminescence, HepG2 viability (AID 624349; in the data active = parasite load remaining mostly below about 12%, no sharp cut-off; inactive = mostly above about 10%;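 also: 100% = mean of DMSO negative control wells on the same plate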); conditions: P. berghei liver stage in HepG2, luciferase luminescence, concentration not given here; parasite load remaining: stronger effect = lower value; viability: measured here: HepG2 viability without parasites
# [7] = sensitizers of A549 cells to miR-34 induction, primary screen, imaging, A549 dox-inducible miR-34, nuclei and caspase counts (AID 1347080;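 active = compounds whose cell count with miR-34 switched on is under 0.7 times the count with it off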); conditions: A549 miR-34 inducible, Hoechst nuclei count, 48 h
# [8] = survival rescue of mitochondrial mutant cells in low glucose, primary screen, MELAS cybrids, Rieske KO mouse fibroblasts, CellTiter-Glo (AID 1508586;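 active = mean z-score across replicates of 1.96 or higher in either the MELAS or the Rieske mutant cell line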;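 also: z relative to plate mean and SD of compound and empty wells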)
# [9] = polyglutamine-triggered caspase-3 activation inhibitors, cell-based (AID 1583); conditions: polyglutamine-induced caspase-3 activation, cell assay; stronger effect = higher value;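 tested at 10 µM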
# [10] = suppressors of polyQ aggregation in yeast, 75Q-TubU reporter (AID 1593); conditions: Yeast 75Q polyglutamine aggregation reporter
# [11] = rescue of polyQ-huntingtin neuronal dysfunction in worms, whole organism, C. elegans mechanosensory neurons, N-terminal huntingtin (AID 1599); conditions: touch response, stronger effect = higher value
# [12] = inhibitors of mitochondrial cytochrome c release, biochemical, purified mitochondria (AID 1603); conditions: stronger effect = lower value;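 also: mouse liver mitochondria challenged with calcium chloride; signal normalized to the plate average as 100%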
# [13] = inhibitors of polyQ protein aggregation (AID 1604); conditions: polyglutamine-induced protein aggregation inhibition assay; stronger effect = higher value; tested at 2.5 µM
# [14] = enhancers of glutamate uptake in motor neurons, MN-1 cell line (AID 1612); conditions: MN-1 motor neuron cells, stronger effect = higher value;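 also: tested at 1 µM final; 0% = mean of DMSO vehicle wells on each plate; positive means more glutamate uptake than control and negative means less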
# [15] = suppressors of polyglutamine aggregation in yeast, 75Q-TubH (AID 1616); conditions: S. cerevisiae 75Q-TubH polyglutamine aggregation suppression; stronger effect = higher value
# [16] = molecular target: NAD(+) hydrolase SARM1 (Homo sapiens) (UniProt Q6SZW1); test: SARM1 TIR NADase inhibitors, cell lysate, NAD-Glo luminescence (AID 1508614;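 active = compound whose remaining NAD level is above about 45 nM, limit read from the data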;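 also: higher remaining NAD means stronger inhibition of SARM1 NADase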); conditions: SAM-TIR HEK293T lysate NADase, at 1 µM, stronger effect = higher value
# Chain of NAD(+) hydrolase SARM1 (Homo sapiens) (Q6SZW1 whole entry, looked up): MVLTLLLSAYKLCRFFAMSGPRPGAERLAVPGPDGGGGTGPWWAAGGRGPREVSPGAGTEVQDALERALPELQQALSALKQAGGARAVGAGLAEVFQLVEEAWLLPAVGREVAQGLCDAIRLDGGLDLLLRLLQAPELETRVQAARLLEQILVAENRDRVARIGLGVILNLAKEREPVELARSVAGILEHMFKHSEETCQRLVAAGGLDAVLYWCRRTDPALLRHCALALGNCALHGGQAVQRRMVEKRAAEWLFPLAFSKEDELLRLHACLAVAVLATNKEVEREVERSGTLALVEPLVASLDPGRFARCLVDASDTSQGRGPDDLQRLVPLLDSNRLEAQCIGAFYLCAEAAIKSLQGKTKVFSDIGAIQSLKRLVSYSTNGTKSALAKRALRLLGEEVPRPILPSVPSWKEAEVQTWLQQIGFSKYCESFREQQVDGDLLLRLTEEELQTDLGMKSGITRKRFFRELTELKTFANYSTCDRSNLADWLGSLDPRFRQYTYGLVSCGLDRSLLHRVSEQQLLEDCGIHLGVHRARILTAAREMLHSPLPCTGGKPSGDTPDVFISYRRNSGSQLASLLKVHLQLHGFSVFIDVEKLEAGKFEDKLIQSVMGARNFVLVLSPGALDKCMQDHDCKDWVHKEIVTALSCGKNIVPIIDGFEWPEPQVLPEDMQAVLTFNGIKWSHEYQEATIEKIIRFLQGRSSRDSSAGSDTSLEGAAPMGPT
# [17] = antimalarial activity against Dd2 strain (AID 2302;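 active = growth inhibition above 50% at the single 2 µM test dose, taken to imply half-maximal potency below 2 µM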;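 also: 0% = DMSO untreated growth and 100% = chloroquine plus artemisinin killed control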); conditions: P. falciparum Dd2 in RBCs, LDH growth readout, 72 h; at 2 µM; stronger effect = higher value
# [18] = HepG2 cytotoxicity, primary screen, cytotoxicity control for P. falciparum antimalarial project, cell-based, ATP luminescence (AID 2303;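 active = inhibition above 50%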;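 also: 0% = DMSO wells and 100% = digitonin-killed cells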); conditions: HepG2 viability, 24-48 h, at 10 µM, stronger effect = higher value
# [19] = molecular target: L-lactate dehydrogenase (Plasmodium falciparum (isolate CDC / Honduras)) (UniProt Q27743); test: PfLDH activity inhibition – cell lysate, 3D7 strain, counter-screen for P. falciparum growth inhibition project (AID 2304);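 also: 0% = vehicle and 100% = reference inhibitor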; conditions: P. falciparum 3D7 crude extract, LDH APAD/NBT absorbance; at 2 µM; stronger effect = higher value
# Chain of L-lactate dehydrogenase (Plasmodium falciparum (isolate CDC / Honduras)) (Q27743 whole entry, looked up): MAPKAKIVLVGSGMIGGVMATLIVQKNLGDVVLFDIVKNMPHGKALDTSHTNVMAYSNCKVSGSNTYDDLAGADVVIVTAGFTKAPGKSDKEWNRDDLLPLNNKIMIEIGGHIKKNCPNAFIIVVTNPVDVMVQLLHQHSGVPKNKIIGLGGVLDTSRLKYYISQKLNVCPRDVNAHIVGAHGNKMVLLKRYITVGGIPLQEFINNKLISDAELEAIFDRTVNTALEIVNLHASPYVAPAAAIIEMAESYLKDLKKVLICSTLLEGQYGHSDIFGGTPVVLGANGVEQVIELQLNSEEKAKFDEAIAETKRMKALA
# [20] = inhibition of 3D7 malaria parasite growth – strain 3D7 (AID 2306);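 also: 0% = DMSO wells and 100% = chloroquine plus artemisinin control wells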; conditions: P. falciparum 3D7 erythrocytic growth, LDH absorbance, 72 h; at 2 µM; stronger effect = higher value
# [21] = molecular target: Calcium-dependent protein kinase 1 (Plasmodium falciparum (isolate 3D7)) (UniProt P62344); test: PfCDPK1 kinase inhibitors, biochemical, TCAMS library (AID 1159585; cut-off not given, nearly all actives have IC50 up to about 0.98 µM;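 also: inhibitors leave more ATP so luminescence rises with inhibition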); conditions: recombinant PfCDPK1, Kinase-Glo ATP depletion luminescence
# Chain of Calcium-dependent protein kinase 1 (Plasmodium falciparum (isolate 3D7)) (P62344 whole entry, looked up): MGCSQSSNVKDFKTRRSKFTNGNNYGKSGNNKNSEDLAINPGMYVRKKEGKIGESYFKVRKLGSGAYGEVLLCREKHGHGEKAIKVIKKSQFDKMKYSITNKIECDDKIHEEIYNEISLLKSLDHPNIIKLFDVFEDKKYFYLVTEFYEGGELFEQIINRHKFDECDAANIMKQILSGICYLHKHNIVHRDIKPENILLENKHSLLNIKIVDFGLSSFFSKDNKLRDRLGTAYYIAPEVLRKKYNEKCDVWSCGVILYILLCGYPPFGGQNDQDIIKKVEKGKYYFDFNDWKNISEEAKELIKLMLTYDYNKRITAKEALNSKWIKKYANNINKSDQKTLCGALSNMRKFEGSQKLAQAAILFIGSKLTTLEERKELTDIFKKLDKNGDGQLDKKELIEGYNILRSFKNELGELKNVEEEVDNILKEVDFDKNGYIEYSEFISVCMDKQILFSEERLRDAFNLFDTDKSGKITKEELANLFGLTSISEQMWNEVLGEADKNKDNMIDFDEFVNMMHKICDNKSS
# [22] = molecular target: Plasmodium falciparum protein kinase 6 (PK6, PF3D7_1337100) (UniProt Q8IDW1); test: PfPK6 kinase inhibitors, biochemical, TCAMS library (AID 1159586); conditions: recombinant PfPK6, Kinase-Glo ATP depletion luminescence
# Chain of Plasmodium falciparum protein kinase 6 (PK6, PF3D7_1337100) (Q8IDW1 1-305): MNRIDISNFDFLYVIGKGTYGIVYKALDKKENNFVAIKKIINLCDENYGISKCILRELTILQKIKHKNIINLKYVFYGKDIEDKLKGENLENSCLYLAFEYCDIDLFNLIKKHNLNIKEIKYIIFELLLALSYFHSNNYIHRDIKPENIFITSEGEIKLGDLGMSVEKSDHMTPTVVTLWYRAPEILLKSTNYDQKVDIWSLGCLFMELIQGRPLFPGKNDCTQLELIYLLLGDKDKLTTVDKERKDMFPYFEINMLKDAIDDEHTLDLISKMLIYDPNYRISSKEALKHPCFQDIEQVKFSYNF
# [23] = molecular target: Protein kinase 7 (PK7), Plasmodium falciparum 3D7 (PF3D7_0213400) (UniProt Q7YTF7); test: inhibition of Plasmodium PK7 catalytic activity – biochemical, TCAMS antimalarial set, Kinase-Glo luminescence (AID 1159587); conditions: recombinant PfPK7, Kinase-Glo ATP depletion luminescence
# Chain of Protein kinase 7 (PK7), Plasmodium falciparum 3D7 (PF3D7_0213400) (Q7YTF7 1-343): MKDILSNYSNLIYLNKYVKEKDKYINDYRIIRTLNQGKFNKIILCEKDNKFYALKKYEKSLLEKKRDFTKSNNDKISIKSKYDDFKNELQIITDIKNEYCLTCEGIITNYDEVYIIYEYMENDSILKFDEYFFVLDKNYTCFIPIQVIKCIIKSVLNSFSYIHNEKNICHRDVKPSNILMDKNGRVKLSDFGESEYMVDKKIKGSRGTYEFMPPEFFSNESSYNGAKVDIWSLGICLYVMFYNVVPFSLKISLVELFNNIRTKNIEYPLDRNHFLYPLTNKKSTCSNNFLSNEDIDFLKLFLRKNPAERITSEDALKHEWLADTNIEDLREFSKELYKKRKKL
# [24] = molecular target: Calcium-dependent protein kinase 4 (Plasmodium falciparum (isolate 3D7)) (UniProt Q8IBS5); test: PfCDPK4 kinase inhibitors, biochemical, TCAMS library (AID 1159588; cut-off not given, nearly all actives have IC50 up to about 0.91 µM); conditions: recombinant PfCDPK4, Kinase-Glo ATP depletion luminescence
# Chain of Calcium-dependent protein kinase 4 (Plasmodium falciparum (isolate 3D7)) (Q8IBS5 whole entry, looked up): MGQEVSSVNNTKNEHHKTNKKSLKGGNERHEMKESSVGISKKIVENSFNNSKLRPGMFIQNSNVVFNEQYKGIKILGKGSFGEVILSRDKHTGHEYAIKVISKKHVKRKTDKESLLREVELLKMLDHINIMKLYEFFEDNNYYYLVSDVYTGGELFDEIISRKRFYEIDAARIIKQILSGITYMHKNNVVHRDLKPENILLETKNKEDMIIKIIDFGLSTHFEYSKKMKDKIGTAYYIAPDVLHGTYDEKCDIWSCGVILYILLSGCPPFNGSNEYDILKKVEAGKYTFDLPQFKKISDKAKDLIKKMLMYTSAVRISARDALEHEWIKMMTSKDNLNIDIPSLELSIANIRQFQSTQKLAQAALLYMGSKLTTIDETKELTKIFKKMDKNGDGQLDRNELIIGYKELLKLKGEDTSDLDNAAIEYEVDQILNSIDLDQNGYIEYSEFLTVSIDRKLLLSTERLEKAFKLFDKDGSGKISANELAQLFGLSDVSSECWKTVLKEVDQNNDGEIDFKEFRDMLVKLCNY
# [25] = tested on: Aerobactin synthetase IucA (Klebsiella pneumoniae); test: IucA aerobactin synthetase inhibitors, biochemical, Tocris library, absorbance (AID 1345561); conditions: purified IucA enzyme assay, absorbance (OD) read-out; stronger effect = lower value; concentration not given here;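 also: 100% = enzyme without compound and 0% = no enzyme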
# [26] = viability rescue of complex I mutant cybrids, primary screen, cell-based, galactose medium, ATP luminescence (AID 1645843;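 active = z-score of at least 1.8 in each of two replicates, scored against plate mean and spread of sample wells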;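 also: positive z means more ATP and so rescue of galactose-driven cybrid death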); conditions: complex I mutant cybrid cells, 72 h, stronger effect = higher value
# [27] = mitochondrial permeability transition inhibitors (AID 1580); conditions: isolated mitochondria, permeability transition inhibition
# [28] = protection against mutant huntingtin cytotoxicity, PC12 cells, LDH release (AID 1610); conditions: PC12 mutant huntingtin toxicity, final LDH at 4 uM, stronger effect = lower value
# [29] = phospholipid biosynthesis inhibitors in animal cells, primary screen, cell-based, LOPAC library, screen 4 (AID 1347384); conditions: phospholipid biosynthesis inhibition screen, at 10 µM
# [30] = measured here: relative caspase fold change +Dox/-Dox
# [31] = measured here: total cells with miR-34 induction, stronger effect = lower value
# [32] = measured here: total cells without miR-34 induction
structure (smiles),measurement,setting,value
CCC(C)C(=O)O[C@@H]1C[C@@]2(C)[C@H](c3ccoc3)OC(=O)CC23OC2(C)O[C@]14[C@]1(C)[C@@H](CC(=O)OC)C5(C)CC1(O)[C@](O)(C5OC(=O)C1(C)OC1C)[C@@H](OC(C)=O)[C@]34O2 (some centres undefined),inhibition,[1],-16.5% (inactive)
same,activity remaining,[2],103% (inactive)
same,luciferase signal,[3],12 AU (inactive)
CSc1nc(NC(C)C)nc(NC(C)C)n1,inhibition,[1],-9.01% (inactive)
same,activity remaining,[2],98.6% (inactive)
same,luciferase signal,[3],60 AU (inactive)
C[C@]12CCC(=O)C=C1C=C[C@@H]1[C@@H]2CC[C@@]2(C)[C@H]1CC[C@@]2(O)CCC(=O)O,fluorescence slope change,[4],75% (active)
same,survival,[5],19.2 (inactive)
same,parasite load remaining,[6],48.7% (inactive) and 84.2% (inactive)
same,viability,[6],45.8% and 86.3%
same,inhibition,[1],-4.06% (inactive)
same,fold change,[7]; stronger effect = lower value,0.935 (inactive)
same,fold change,[7]; [30],1.18
same,cell count,[7]; [31],8420
same,cell count,[7]; [32],9010
same,z-score,"[8]; MELAS cybrid survival, CellTiter-Glo 48 h, stronger effect = higher value",0.754 (inactive)
same,z-score,"[8]; Rieske KO mouse fibroblast survival, CellTiter-Glo 72 h",0.299
CCC(C)[C@H]1O[C@]2(C=C[C@@H]1C)C[C@@H]1C[C@@H](C/C=C(\C)[C@@H](OC3C[C@H](OC)C(O[C@H]4C[C@H](OC)[C@@H](O)[C@H](C)O4)[C@H](C)O3)[C@@H](C)/C=C/C=C3\CO[C@@H]4[C@H](O)C(C)=C[C@@H](C(=O)O1)[C@]34O)O2 (some centres undefined),inhibition,[9],-42.7%
same,score,[10],1.47
same,rescue above control,[11],0
same,cytochrome c release ratio,[12],4.06
same,inhibition of aggregation,[13],43.1%
same,glutamate uptake change,[14],-28.6%
same,aggregation suppression score,[15],1.02
same,parasite load remaining,[6],83.1% (inactive) and 34.5% (inactive)
same,viability,[6],68% and 87%
same,inhibition,[1],-3.19% (inactive)
same,activity remaining,[2],106% (inactive)
same,fold change,[7]; stronger effect = lower value,1.11 (inactive)
same,fold change,[7]; [30],1.23
same,cell count,[7]; [31],3700
same,cell count,[7]; [32],3330
CCC(N)C(O)c1ccc(O)c(O)c1 (centres undefined),parasite load remaining,[6],130% (inactive) and 71.4% (inactive)
same,viability,[6],87.2% and 104%
same,inhibition,[1],-10.4% (inactive)
same,activity remaining,[2],121% (inactive)
same,fold change,"[7]; stronger effect = lower value, cell number ratio, induced over uninduced",0.787 (inactive)
same,fold change,[7]; [30],5.47
same,cell count,[7]; [31],7560
same,cell count,[7]; [32],9610
same,remaining NAD,[16],10 nM (inactive)
same,luciferase signal,[3],76 AU (inactive)
COc1ccc([C@H]2Oc3c(I)c(OC)cc(OC)c3C[C@@H]2O)cc1OC,inhibition,[1],14.5% (inactive)
same,activity remaining,[2],103% (inactive)
same,luciferase signal,[3],44 AU (inactive)
COC(=O)/C=C/C(=O)N[C@@H]1CC[C@@]2(O)[C@H]3Cc4ccc(O)c5c4[C@@]2(CCN3CC2CC2)[C@H]1O5,growth inhibition,[17],66% (active)
same,inhibition,[18],9% (inactive)
same,inhibition,[19],-2% (inactive)
same,growth inhibition,[20],95% (active)
same,outcome,[21],inactive
same,outcome,[22],inactive
same,outcome,[23],inactive
same,outcome,[24],inactive
same,remaining activity,[25],109% (inactive)
same,fold change,[7]; stronger effect = lower value,0.925 (inactive)
same,fold change,[7]; [30],0.877
same,cell count,[7]; [31],7410
same,cell count,[7]; [32],8010
same,z-score,[26],-0.405 (inactive)
CC1(C)C(=O)C=C[C@@]2(C)C1=C(O)C(=O)[C@]1(C)[C@@H]2CC[C@@]2(C)[C@H](c3ccoc3)C[C@H]3O[C@]321,inhibition,[1],11.8% (inactive)
same,luciferase signal,[3],12 AU (inactive)
Cc1c(O)c(O)cc2c1CC=C1[C@@]2(C)CC[C@@]2(C)[C@@H]3C[C@](C)(C(=O)O)CC[C@]3(C)CC[C@]12C,inhibition,[1],-26.2% (inactive)
same,luciferase signal,[3],128 AU (inactive)
CC[C@H]1CN2CC[C@@H]1C[C@H]2[C@H](O)c1cc[n+]([O-])c2ccc(OC)cc12,outcome,[21],inactive
same,outcome,[22],inactive
same,outcome,[23],inactive
same,outcome,[24],inactive
CO[C@H]1C[C@H](O[C@H]2CC[C@@]3(C)[C@H](CC[C@@H]4[C@@H]3CC[C@]3(C)[C@@H](C5=CC(=O)OC5)[C@@H](OC(C)=O)C[C@]43O)C2)O[C@@H](C)[C@@H]1O,inhibition,[1],5.8% (inactive)
same,luciferase signal,[3],32 AU (inactive)
CO[C@@H]1C[C@@H](C[C@H]2CC[C@H](C)[C@H]([C@@H](C)C(=O)O)O2)O[C@]2(O[C@](C)([C@H]3CC[C@@](C)(C4O[C@@H](C5O[C@@](O)(CO)[C@H](C)C[C@@H]5C)C[C@@H]4C)O3)C[C@H]2C)[C@@H]1C (some centres undefined),EC50,[27],0.175 µM (active)
same,inhibition,[9],49.6%
same,score,[10],0.17
same,rescue above control,[11],2.36
same,cytochrome c release ratio,[12],0.42
same,inhibition of aggregation,[13],-0.07%
same,normalised LDH release,[28],0.812
same,glutamate uptake change,[14],-43.9%
same,aggregation suppression score,[15],0.0976
same,inhibition,[1],10.1% (inactive)
COC(=O)[C@]1(C)CC[C@]2(C)CC[C@]3(C)C4=CCc5c(cc(O)c(O)c5C)[C@]4(C)CC[C@@]3(C)[C@@H]2C1,inhibition,[1],5.04% (inactive)
same,luciferase signal,[3],20 AU (inactive)
CC(=O)OCC1=C(C(=O)O)N2C(=O)[C@@H](NC(=O)CCC[C@@H](N)C(=O)O)[C@H]2SC1,inhibition,[1],-2.43% (inactive)
same,outcome,[29],inactive
same,remaining NAD,[16],10 nM (inactive)
